mIDH1 inhibitor = inhibitors of human mutant IDH1 R132H; IDH1-R132H enzyme, NADPH consumption, diaphorase/resazurin fluorescence; hit rate 0.093% among 390,000; AID 602179; O75874; Potency, µM (doses to about 76.6 µM), for inactives: at the top dose activity change, negative = inhibition, usual class: inhibitors; note: % is set by controls: 0 for no effect and ±100 for the full control effect; nearly all actives have a fitted effect of over 65% in size
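IDH1-R132H (0.5 ug/mL dispensed) in pH 7.5 Tris buffer was preincubated 30 min with compound, then given a substrate mix of 0.016 mM NADPH and 2 mM alpha-KG for 80 min at room temperature; remaining NADPH was read by diaphorase/resazurin fluorescence.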
rTrxR1 inhibitor = blocks rat thioredoxin reductase 1 | O89049 | Potency, µM (titrated, usually from 114 µM), inactives show at the highest dose activity change, negative = inhibition, usual class: inhibitors | AID 588453 | recombinant rTrxR1, NADPH fluorescence consumption, selenite substrate | hit rate 1% among 390,000; note: % is set by controls: 0 for no effect and ±100 for the full control effect; nearly all actives have a fitted effect of over 65% in size
Target sequence (O89049 whole entry, looked up): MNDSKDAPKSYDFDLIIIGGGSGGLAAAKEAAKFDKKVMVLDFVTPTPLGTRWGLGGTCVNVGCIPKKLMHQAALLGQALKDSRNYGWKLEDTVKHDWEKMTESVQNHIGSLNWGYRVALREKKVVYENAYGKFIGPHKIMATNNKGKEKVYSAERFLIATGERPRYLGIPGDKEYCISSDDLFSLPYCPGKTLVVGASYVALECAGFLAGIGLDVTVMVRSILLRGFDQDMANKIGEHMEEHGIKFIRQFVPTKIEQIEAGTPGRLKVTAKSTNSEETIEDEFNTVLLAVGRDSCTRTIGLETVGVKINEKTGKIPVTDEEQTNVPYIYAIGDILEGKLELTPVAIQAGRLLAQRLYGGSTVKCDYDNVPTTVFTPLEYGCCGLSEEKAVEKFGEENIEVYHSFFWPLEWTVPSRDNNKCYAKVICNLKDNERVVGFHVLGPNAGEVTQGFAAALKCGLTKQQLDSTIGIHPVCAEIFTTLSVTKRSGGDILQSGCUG
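Rat TrxR1 (90 nM in the dispensed reagent) was pre-reduced with 400 uM NADPH for 5 min at room temperature, then incubated with compound for 15 min. After 400 uM selenite was added, NADPH fluorescence (Ex 340/Em 450 nm) was followed for 8 min.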
Nrf2 inh = inhibitors of Nrf2 signaling. A549 ARE-Fluc reporter, luciferase luminescence, 18-24 h. Potency, µM (highest dose often 46 µM), inactives show at the top dose activity change, negative = inhibition, most hits filed as inhibitors. hit rate 2.1% among 360,000. AID 504444; note: % is set by controls: 0 for no effect and ±100 for the full control effect; nearly all actives have a fitted effect of over 60% in size
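Concentration-response testing used A549 ARE_Fluc cells at 5000 cells/well. Following an 18-24 h compound incubation, viability was read by fluorescence (Ex 405/Em 525) and luciferase output by luminescence.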
A549 tox = A549 cytotoxicity, counter-screen for Nrf2 inhibitors | A549 ARE-Fluc cells, CellTiter-Fluor viability, 18-24 h | Potency, µM (series often up to 46 µM), without a hit: at the top dose activity change, negative = cytotoxicity, hits mostly inhibitors | hit rate 0.16% among 390,000 | AID 504648; note: % is set by controls: 0 for no effect and ±100 for the full control effect
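Cytotoxicity counterscreen: CellTiter-Fluor fluorescence was measured in A549 ARE_Fluc cells after 18-24 h of compound exposure in a concentration series. The subsequent BugLite luminescent read reports ARE-luciferase activity.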
TrxR1 substrate = is turned over as a substrate by rat TrxR1 | O89049 | purified TrxR1 substrate turnover, NADPH consumption readout | Potency, µM (doses to about 114 µM), inactives show at the top dose activity change, negative = substrate turnover | hit rate 0.01% among 390,000; note: % is set by controls: 0 for no effect and ±100 for the full control effect; nearly all actives have a fitted effect of over 50% in size
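Rat TrxR1, dispensed at 90 nM, was prereduced with 400 uM NADPH (final) for 5 min at ~22 deg C, then incubated with compound 15 min before 400 uM selenite. A first-read NADPH fluorescence drop versus no-compound background flagged substrates.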
Mito fusion yeast = mitochondrial division inhibition or fusion activation | hit rate 0.23% among 320,000 | Potency, µM (doses to about 46.1 µM), inactives show top-dose growth rescue (activation), usual class: activators | S. cerevisiae fusion-defective mutant growth rescue, CellTiterGlo 48 h; note: % of control where 0% means no effect; nearly all actives have a fitted effect of over 45% in size
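Luminescent cell viability in 1536-well qHTS format served as the measure of rescued growth in ts fusion-mutant S. cerevisiae cultured on non-fermentable YPEG for 48 hours at 37C.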
Numbers without * were called inactive; ? = inconclusive; . = no result shown; ! = a repeat was not active; [ ] = remark or other dose. A selection: hits, their analogues and other compounds. The true share with any hit is near 3.1%. Calls come from the whole dose curve; as a rule, active = well fitted curve in the direction sought with a large enough effect; inconclusive = small, poorly fitted or top-dose-only effect, or another doubt; inactive = no such curve, though single readings can be large; an effect the other way counts as inactive or inconclusive. Potency is the fitted concentration of half-maximal effect.

SMILES	mIDH1 inhibitor	rTrxR1 inhibitor	Nrf2 inh	A549 tox	TrxR1 substrate	Mito fusion yeast
CC(C)Cn1c(=O)c2ccccc2n2c(CCC(=O)NCc3ccc(Cl)cc3)nnc12	-5%	20%	6%	5%	2%	.
O=C1CC(c2cc(F)ccc2F)c2cc3c(cc2N1)CCC3 (stereo not drawn)	4%	10%	?	-11%	-4%	7.1µM*
COc1ccccc1C(=O)Oc1cc(N)n(S(=O)(=O)c2ccc(C)cc2)n1	0%	-27%	?	-16%	-5%	1%
CCc1ccc(-c2nn(CC(=O)Nc3ccccc3C)c3c2cnc2ccc(C)cc23)cc1	-6%	28%[57.1 µM]	-13%	-4%	3%[57.1 µM]	.
S=C(NCc1ccc(Cl)cc1)Nc1ccccc1	-1%	-5%	27%	-3%	3%	-5%
Cn1c2cc(S(C)=O)sc2c2cnn(Cc3cccc(N)c3)c(=O)c21 (stereo not drawn)	.	.	5%	1%	.	.
Cc1ccc(NS(=O)(=O)c2ccc(OCC(=O)Nc3cccc([N+](=O)[O-])c3)c(C)c2)cc1	-4%	9%[57.1 µM]	21µM*	?	2%[57.1 µM]	11%
O=C(CN(c1cccc(Cl)c1)S(=O)(=O)c1ccc(Cl)cc1)NCc1ccccn1	1%	9%	21µM*	?	3%	-3%
N=c1c(S(=O)(=O)c2ccc(Br)cc2)cc2c(=O)n3ccccc3nc2n1C1CCCC1	-6%	2%	4%	-4%	22%	-4%
Cc1nnsc1S(=O)(=O)c1ccccc1	2%	14%	8.2µM*	0%	1%	-3%
COc1ccc(S(=O)(=O)N2CCCN(CC(=O)C(C)(C)C)CC2)cc1	1%	13µM*	5%	-11%	1%	1%
O=C(CN1C(=O)NC2(CCCC2)C1=O)Oc1ccc2ccc(=O)oc2c1	6%	79µM*	2%	1%	855%	-4%
COC(=O)C1=C[C@@H](C(=O)OC)[C@@H]2C3=C(C(=O)C2(C)C)[C@H](C)n2c(=O)n(-c4ccccc4)c(=O)n2[C@@H]3C1	15%	56µM*	4%	-5%	10%	.
Cc1ccccc1NC(=O)CSc1nc2ccc(NC(=O)CCc3ccccc3)cc2s1	-8%	33%	?	0%	5%	.
CCC1CN(C(=O)NCc2ccc(F)cc2)c2cc(C)ccc2O1 (stereo not drawn)	4%	21%	21µM*	?	5%	23%
CN(C)Cc1cc(C(C)(C)C)c(O)c(C(C)(C)C)c1	20%	8.9µM*	-15%	-3%	12%[57.1 µM]	3%
COc1cc(C(=O)Nc2ccc(NC(=O)c3ccc(Br)cc3)cc2)cc(OC)c1OC	0%	22%	4%	20%	7%	.
Cc1cc(C)cc(NC(=O)Cn2c(=O)n(Cc3ccco3)c(=O)c3oc4ccccc4c32)c1	0%	-19%	15%	-2%	-6%	.
Cc1ccc(C(C(=O)NC2CCCC2)N(C(=O)Cc2cccs2)c2ccc3c(c2)OCCO3)cc1 (stereo not drawn)	?	47%[57.1 µM]	?	-17%	6%	-6%
COc1cc(C)c(Br)cc1S(=O)(=O)NCc1cccs1	5%	-19%	-17%	1%	-18%	4%
Cc1ccccc1C(=O)OCc1cc(=O)n2nc(C3CCCCC3)sc2n1	-2%	1%[57.1 µM]	?	-1%	0%[57.1 µM]	.
O=C(NC1CC2CCC(C1)N2Cc1nnnn1Cc1ccco1)NC12CC3CC(CC(C3)C1)C2 (stereo not drawn)	2%	-13%	4.1µM*	-28%	1%	2%
O=C(C1=C[C@H](c2csc3ccccc23)C[C@H](OCc2ccc(CO)cc2)O1)N1CCCCCCC1	-2%	24%[57.1 µM]	23µM*	-19%	9%[57.1 µM]	.
Cc1ccc2c(CC(=O)Nc3ccc(S(=O)(=O)N4CCC(C)CC4)cc3)coc2c1	-11%	12%	?	-22%	-3%	.
OC(Cn1cncn1)c1ccc(Cl)cc1 (stereo not drawn)	11%	15%	.	4%	3%	-4%
SMILES	mIDH1 inhibitor	rTrxR1 inhibitor	Nrf2 inh	A549 tox	TrxR1 substrate	Mito fusion yeast
CCOC(=O)Cc1ccc(NS(=O)(=O)c2ccc(SC)cc2)cc1	-1%	6%	?	-8%	-11%	13%
FC(F)(F)c1ccccc1NC(=S)N1CCN(Cc2ccc3c(c2)OCO3)CC1	-2%	-31%	18µM*	-2%	-1%	4%
COc1ccc(C(=O)Oc2ccc(C3NC(=O)c4c(sc5c4CCN(C)C5)N3)cc2OC)cc1 (stereo not drawn)	1%	-12%	2%	4%	17%	.
C=CCNC1=C(Cl)C(=O)N(c2ccccc2Cl)C1=O	1%	25µM*	15%	-4%	-6%	-7%
Cc1ccccc1N1CC(=O)N(c2ccccc2C)CC1=O	0%	1%	2%	-8%	0%	-1%
CCOC(=O)/C(=C\c1cn(C)c2ccccc12)[N+](=O)[O-]	0%	18µM*	1%	-7%	-13%	0%
O=C(Nc1ccccc1)c1cc(S(=O)(=O)NCc2ccncc2)ccc1Cl	2%	-4%	18µM*	-4%	-8%	0%
CC1CN(C(=O)CCC(=O)NCc2cccs2)c2cc(Cl)ccc2O1 (stereo not drawn)	-6%	2%	?	3%	15%	.
CCOc1cc(C2NC(=O)c3c(sc4c3CCN(C)C4)N2)ccc1OC(=O)c1ccccc1Cl (stereo not drawn)	16%	9%	8.2µM*	-7%	18%	.
CCOC(=O)C1C(=O)C=C(c2ccc(Br)cc2)CC1c1ccco1 (stereo not drawn)	-3%	-7%	23µM*	?	-7%	4%
Cc1c([S+](=O)([O-])N2CCN([S+](=O)([O-])c3c(F)cccc3F)CC2)sc2ccc(Cl)cc12	.	.	14%	-1%	.	.
Cc1cc(NS(=O)(=O)c2ccc(NC(=S)NC(=O)c3ccc(C(C)(C)C)cc3)cc2)no1	0%	45µM*	1%	-10%	3%[0.457 µM]	?
CCOC(=O)c1c(NC(=O)c2ccncc2)sc(C)c1C	8%	21%	7%	17%	-3%	6%
CCc1cccc(NC(=O)C2CCC(CNS(=O)(=O)c3ccc4c(c3)CCCC(=O)N4)CC2)c1 (stereo not drawn)	0%	5%[57.1 µM]	13µM*	0%	-3%[57.1 µM]	.
CC1(C)CC(N2CCCC2)=CC(=[N+]2CCCCCC2)C1	0%	?	-20%	-23%	-24%	25%

Compound activity: PubChem, National Center for Advancing Translational Sciences (NCATS)
